Results filed as inconclusive are left out. A call without a number means that no potency is given here. The source made the active and inactive calls. The call rests on the fitted dose curve; in most records, active means well fitted curve in the direction sought with a large enough effect; inconclusive means small, poorly fitted or top-dose-only effect, or another doubt; inactive means no such curve, though single readings can be large; an effect the other way counts as inactive or inconclusive.
Experiments:
[1] = target: Aldehyde dehydrogenase, mitochondrial (Homo sapiens) (UniProt P05091); test: qHTS for Inhibitors of the Aldehyde Dehydrogenase Family (ALDH2) Primary screen (AID 2061308); details: ALDH2 enzyme inhibition qHTS, 1536-well; series mostly up to 56 µM; further: nearly all actives have a fitted effect of over 55% in size
[2] = target: Retinaldehyde dehydrogenase 3 (Homo sapiens) (UniProt P47895); test: qHTS for Inhibitors of the Aldehyde Dehydrogenase Family (ALDH1A3) Primary screen (AID 2061315); details: ALDH inhibition qHTS; series mostly up to 56 µM

Compound | Potency [1] | Potency [2]
CC1=CC2/C=C(\C)CCC(O)C/C=C/C(=O)OC23C(=O)NC(CC(C)C)C3C1C (stereo unspecified) | inactive | inactive
CCc1ccc2oc(=O)cc(CN3CCN(c4ccccc4F)CC3)c2c1 | inactive | inactive
O=c1c2ccccc2nc2sc(Nc3ccc(Br)cc3)nn12 | inactive | inactive
CN(Cc1cncn1C)c1ncnc2ccc(-c3ccc4c(c3)OCO4)cc12 | inactive | inactive
O=C(CNC(=O)C1CCCCCC1)OC(C(=O)Nc1cc(C(F)(F)F)ccc1Cl)c1ccccc1 (stereo unspecified) | inactive | inactive
O=C(/C=C/c1ccccc1Br)NCCc1nc2ccccc2[nH]1 | inactive | inactive
N#Cc1nc(-c2cccc3ccccc23)oc1N | inactive | inactive
CN(CC(=O)Nc1ccc(N2CCOCC2)cc1)Cc1ccccc1O | inactive | inactive
Cc1ccc(S(=O)(=O)Nc2cccc(C(=O)Nc3nc(-c4ccccc4)cs3)c2)cc1 | inactive | inactive
CCOC(=O)c1cccc(-n2cnc(/C=C3\NC(=O)N(CC(=O)OC(C)(C)C)C3=O)c2)c1 | inactive | inactive
Cc1cccc(-c2csc(N3CCC(C(N)=O)CC3)n2)c1 | inactive | inactive
Cn1c2ccsc2c2cnn(Cc3ccc(F)cc3)c(=O)c21 | inactive | inactive
Cc1cc(N[S+](=O)([O-])c2ccc(NC(=O)Cn3c(=O)oc4ccc(Cl)cc43)cc2)no1 | inactive | inactive
O=C(CNC(=O)c1ccccc1)OC(C(=O)Nc1ccc2c(c1)OCO2)c1ccccc1 (stereo unspecified) | inactive | inactive
CCC(CC)C(=O)NCCc1nc2ccccc2n1CCOc1ccc(C)cc1 | inactive | inactive
O=C(c1ccccc1)N(C(=O)c1ccccc1)c1ncnc2c1C(c1ccccc1)c1c(ccc3ccccc13)O2 (stereo unspecified) | inactive | inactive
O=[S+]([O-])(c1ccc2c(c1)OCCO2)N1CCN([S+](=O)([O-])c2c(Cl)cc(Cl)cc2Br)CC1 | inactive | inactive
CC(C)c1ccccc1-c1ncc(F)c(NCc2ccc(-n3ccnn3)cc2)n1 | inactive | inactive
Cc1cccc(CNc2ncnc3ccc(-c4cccc(Cl)c4)cc23)c1 | inactive | inactive

Compound | Potency [1] | Potency [2]
CCOc1ccccc1CNc1ncnc2ccc(-c3c(C)noc3C)cc12 | inactive | inactive
Cc1sc(C)c2c1C(=O)NS2(=O)=O | inactive | inactive
O=C(Nc1nc(-c2ccccc2)cs1)c1ccncc1NS(=O)(=O)c1ccc(F)cc1 | inactive | inactive
COc1cc(NS(=O)(=O)c2ccc(C)cc2)c(C(=O)Nc2nc(-c3ccccc3)cs2)cc1OC | inactive | inactive
CC1CC(=O)NN=C1c1ccc(NCC(C)(C)NCC(O)COc2cc(Cl)ccc2C#N)cc1 (stereo unspecified) | inactive | inactive
O=Cc1nc(Nc2cc(F)cc(F)c2)nc(NC2CCCC2)n1 | inactive | inactive
N#Cc1nc(NCCCO)nc(Nc2ccccc2)n1 | inactive | inactive
O=C(Nc1ccc([S+](=O)([O-])Nc2nccs2)cc1)C1CCNCC1 | inactive | inactive
O=C(Nc1ccc(-c2nc3ccccc3[nH]2)cc1)c1ccc(Oc2ccccc2)cc1 | inactive | inactive
Cc1cc2c(s1)c1cnn(Cc3cccc(C(F)(F)F)c3F)c(=O)c1n2C | inactive | inactive
CC(C)c1ccc(=O)n(CC(=O)NCCc2ccccc2)n1 | inactive | inactive
CO[C@H]1C[C@@H]2CC[C@@H](C)[C@@](O)(O2)C(=O)C(=O)N2CCCC[C@H]2C(=O)O[C@H]([C@@H](C)C[C@@H]2CC[C@@H](O)[C@H](OC)C2)CC(=O)[C@H](C)/C=C(\C)[C@@H](O)[C@@H](OC)C(=O)[C@H](C)C[C@H](C)/C=C/C=C/C=C/1C | inactive | inactive
Cc1nc(N2CCOCC2)c2nc(-c3ccccc3)n(CCN3CCCCC3)c2n1 | inactive | inactive
COc1ccc(C2c3c(N)nc(CCCc4ccccc4)nc3Oc3ccc4ccccc4c32)cc1OC (stereo unspecified) | inactive | inactive
Cc1nc(NC2CCCCC2)c2nc(-c3ccccc3)n(CCN3CCCCC3)c2n1 | inactive | inactive
CCOc1ccc(CCNC(=O)c2cc3sccc3n2Cc2ccncc2)cc1OCC | inactive | inactive
Cc1cc(C)n2ncc(C(=O)NC(C)C)c2n1 | inactive | inactive
CCN(CC)CCCn1c(-c2ccccc2)nc2c(NCc3ccccc3)nc(C)nc21 | inactive | inactive
O=S(=O)(NCc1ccccc1)c1ccc(O)c2ncccc12 | inactive | inactive

Source: PubChem BioAssay (NCATS)
